Screens as filed in PubChem BioAssay.
MCF10A rerep – induces DNA re-replication in MCF 10a normal breast cells. MCF 10A DNA re-replication, Hoechst nuclear intensity, 48 h. Potency, µM (series often up to 46.1 µM), hits mostly activators. 350,000 tested, 2.9% active; further: nearly all actives have a fitted effect of over 50% in size
KB-V1 cytotox – KB-V1 MDR subline cytotoxicity. KB-V1 MDR cells viability, CellTiter-Glo, 72 h. Potency, µM (top dose mostly 46.1 µM), hits mostly cytotoxic. AID 1347076. 400,000 tested, 3.4% active; further: nearly all actives have a fitted effect of over 60% in size
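Luminescent ATP read-out (CellTiter-Glo, 10 min) measures survival of drug-selected KB-V1 MDR cells after 72 h, 37 degrees C compound exposure. Medium: phenol-red-free DMEM, 10% FBS. Values from fitted concentration-response curves.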
IL1B secr inh – blocks inflammasome-driven IL-1 beta release. 360,000 tested, 4.7% active. activity change, % at 57.5 µM. THP-1 LPS/ATP IL-1B secretion, AlphaLISA, 16 h; stronger effect = lower value. AID 743279; in the data active means activity change below about -50%; inconclusive means mostly about -30% to -49%
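Secreted IL-1B measured by AlphaLISA bead assay after 16 h compound exposure of THP-1 cells; compounds (final up to 57.5 uM) added 1 h before LPS (250 ng/mL) and ATP (1.25 mM) stimulation; lower signal means less secretion.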
SW480 rerep – DNA re-replication induction in SW480 cells; SW480 DNA re-replication, Hoechst DNA content imaging, 48 h; Potency, µM (top dose mostly 46.1 µM), most hits filed as activators; 340,000 tested, 1.8% active; further: nearly all actives have a fitted effect of over 55% in size
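Treated cells incubate 48 hr (37 C, 5% CO2), are stained 40 min with Hoechst, and nuclear fluorescence is enumerated; a rise in nuclei with high DNA signal marks re-replication.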
KB-3-1 cytotox – kills parental KB-3-1 adenocarcinoma cells. KB-3-1 viability, CellTiter-Glo ATP luminescence, 72 h. Potency, µM (titrated, usually from 46.1 µM), hits mostly cytotoxic. 400,000 tested, 1.4% active; further: nearly all actives have a fitted effect of over 60% in size
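Luminescent ATP read-out (CellTiter-Glo) measures survival of drug-naive KB-3-1 cells after 72 h compound exposure at 37 °C. Titration series was screened from lowest to highest concentration, with DMSO vehicle plates as background controls.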
A number is an active result. The list is not random: actives were taken first. Their share in the collection is about 9.9%. Unless noted, the call rests on the fitted dose curve; in most records, active means well fitted curve in the direction sought with a large enough effect; inconclusive means small, poorly fitted or top-dose-only effect, or another doubt; inactive means no such curve, though single readings can be large; an effect the other way counts as inactive or inconclusive.

Screening O=C1Nc2ccc(Br)cc2/C1=C/C(=O)c1ccccc1 returned MCF10A rerep 18µM, KB-V1 cytotox inconclusive, IL1B secr inh -103, SW480 rerep inconclusive and KB-3-1 cytotox inconclusive.
Screening COc1cccc(CNC(=O)CSc2nnc3c(n2)[nH]c2ccc(C)cc23)c1 returned MCF10A rerep inactive, KB-V1 cytotox inactive, IL1B secr inh inactive, SW480 rerep inactive and KB-3-1 cytotox inactive.
`COc1ccccc1/C=C/CN1CCSCC1` gave MCF10A rerep inactive, KB-V1 cytotox inactive, IL1B secr inh inactive, SW480 rerep inactive and KB-3-1 cytotox inactive.
Screening CCOc1ccc(N2C(=O)CC(N(CCc3ccc(OC)c(OC)c3)C(=O)/C=C/C(=O)O)C2=O)cc1 (stereo not given) returned MCF10A rerep inactive, KB-V1 cytotox inactive, IL1B secr inh inactive, SW480 rerep inactive and KB-3-1 cytotox inactive.
`CN(C)C(=O)CSc1nc(-c2ccccc2)nc2c1CCCC2` gave MCF10A rerep inactive, KB-V1 cytotox inconclusive, IL1B secr inh -70, SW480 rerep inconclusive and KB-3-1 cytotox inconclusive.
For O=C1CCNc2ccc(-c3ccccc3)cc21 the results were MCF10A rerep 23.1µM, KB-V1 cytotox inactive, IL1B secr inh inactive, SW480 rerep inactive and KB-3-1 cytotox inactive.
For Cc1ccc(Cl)cc1N1CCN(C(=O)c2ccc(CS(=O)(=O)c3ccc(Br)cc3)o2)CC1 the results were KB-V1 cytotox inactive and KB-3-1 cytotox inconclusive.
For O=C(Nc1ccccc1F)c1ccc([N+](=O)[O-])s1 the results were MCF10A rerep inconclusive, KB-V1 cytotox inconclusive, IL1B secr inh -68, SW480 rerep 15µM and KB-3-1 cytotox inconclusive.
`Cc1cc(C)cc(NC(=O)/C=C/c2ccc([N+](=O)[O-])s2)c1` gave MCF10A rerep 4.1µM, KB-V1 cytotox inconclusive, IL1B secr inh -102, SW480 rerep inconclusive and KB-3-1 cytotox 6.5µM.
CCNC(=S)N(CCc1c(C)[nH]c2ccc(Cl)cc12)Cc1ccco1 was read as MCF10A rerep inconclusive, KB-V1 cytotox inactive, IL1B secr inh -59, SW480 rerep 18µM and KB-3-1 cytotox 23µM.
Cc1ccc(NC2=NC3(CCCCC3)N=C(N)N2)c(C)c1 was read as MCF10A rerep inactive, KB-V1 cytotox inactive, IL1B secr inh inconclusive, SW480 rerep inactive and KB-3-1 cytotox 7.3µM.
Screening Cc1ccc2nc(Cl)c3cc(C(=O)NC4CCCCC4)sc3c2c1 returned KB-V1 cytotox inconclusive and KB-3-1 cytotox inactive.
`CC(C)(C)NC(=O)C(CCc1ccccc1)n1c(=O)c(-c2cc3ccccc3[nH]2)nc2ccccc21` (stereo not given) gave KB-V1 cytotox inconclusive, IL1B secr inh inactive and KB-3-1 cytotox inactive.
`CCC(C(=O)OC(C)C)c1ccc2ccccc2c1` (stereo not given) gave MCF10A rerep inconclusive, KB-V1 cytotox inactive, IL1B secr inh inactive, SW480 rerep inactive and KB-3-1 cytotox inactive.
Screening CCN1C(=O)c2cccc3c(NC(=O)c4cccc(N5C(=O)CCC5=O)c4)ccc1c23 returned MCF10A rerep inactive, KB-V1 cytotox inactive, IL1B secr inh inactive, SW480 rerep inactive and KB-3-1 cytotox inactive.
CC(C)Cn1c(SCC(=O)N2CCN(C(=O)c3ccco3)CC2)nc2ccccc2c1=O was read as MCF10A rerep 0.65µM, KB-V1 cytotox inactive, IL1B secr inh inactive, SW480 rerep inactive and KB-3-1 cytotox inactive.
Screening O=S(=O)(Nc1nc(SCc2ccc(Cl)cc2)n[nH]1)c1ccc(F)cc1 returned MCF10A rerep inactive, KB-V1 cytotox inactive, IL1B secr inh -59.2, SW480 rerep inactive and KB-3-1 cytotox inactive.
`Cc1cc2ncn(-c3ncnc4sc5c(c34)CCC(C)C5)c2cc1C` (stereo not given) gave MCF10A rerep inconclusive, KB-V1 cytotox 13µM, IL1B secr inh inactive, SW480 rerep inactive and KB-3-1 cytotox inactive.
Screening C[C@@H](C(=O)O)c1ccc(C(=O)c2ccccc2)s1 returned MCF10A rerep inactive and SW480 rerep inactive.
Screening C=CCC1NS(=O)(=O)OC(CCc2ccccc2)C1O (stereo not given) returned MCF10A rerep inactive, KB-V1 cytotox inactive, IL1B secr inh inactive, SW480 rerep inactive and KB-3-1 cytotox inconclusive.
For Cc1[nH]c2ccccc2c1CCN(Cc1cccnc1)C(=S)Nc1cccc(F)c1 the results were MCF10A rerep inactive, KB-V1 cytotox inactive, IL1B secr inh -70.2, SW480 rerep inactive and KB-3-1 cytotox inactive.
CC1(Oc2cccnc2Cl)CCN(Cc2ccc(OC(F)(F)F)cc2)C1 (stereo not given) was read as KB-V1 cytotox inactive, IL1B secr inh -56 and KB-3-1 cytotox inactive.
For CC(=O)c1c(C(C)=O)c(C)n(Cc2ccc3c(c2)OCO3)c1C the results were MCF10A rerep inactive, KB-V1 cytotox 2.6µM, IL1B secr inh inactive, SW480 rerep inactive and KB-3-1 cytotox 13µM.
O=Cc1ccc2c(c1)OCCOCCOCCOCCO2 was read as KB-V1 cytotox inactive, IL1B secr inh inactive and KB-3-1 cytotox inactive.
CCn1c(SCC(=O)Nc2nc3c(s2)CCCC3)nnc1-c1ccccc1 was read as MCF10A rerep inconclusive, KB-V1 cytotox inactive, IL1B secr inh inactive, SW480 rerep inactive and KB-3-1 cytotox inactive.
Screening Cc1nc2sc3c(NCc4ccco4)ncnc3c2c2c1COC(C)(C)C2 returned MCF10A rerep inconclusive, KB-V1 cytotox 18µM, IL1B secr inh inconclusive, SW480 rerep inconclusive and KB-3-1 cytotox inconclusive.
Screening COc1ccc(OC)c(NC(=O)CCc2c[nH]c3ccccc23)c1 returned MCF10A rerep inactive, KB-V1 cytotox inconclusive, IL1B secr inh inactive, SW480 rerep inactive and KB-3-1 cytotox inactive.
Screening O=C(O)c1cccc(CN2C(=O)SC(Nc3cccc4ccccc34)C2=O)c1 (stereo not given) returned MCF10A rerep inactive, KB-V1 cytotox inactive, IL1B secr inh inactive, SW480 rerep inactive and KB-3-1 cytotox inactive.
COC(=O)c1ccc(C)c(NS(=O)(=O)c2ccc(C)c([N+](=O)[O-])c2)c1 was read as MCF10A rerep inconclusive, KB-V1 cytotox inactive, IL1B secr inh inactive, SW480 rerep inactive and KB-3-1 cytotox inactive.
`CC(=O)OCCCNc1cc(SCc2ccco2)c2nonc2c1[N+](=O)[O-]` gave MCF10A rerep inconclusive, KB-V1 cytotox inactive, IL1B secr inh -103.4, SW480 rerep inconclusive and KB-3-1 cytotox inactive.
For Cc1occc1C(=O)Nc1sc2c(c1C(N)=O)CCC(C(C)(C)C)C2 (stereo not given) the results were MCF10A rerep inactive, KB-V1 cytotox inactive, IL1B secr inh inactive, SW480 rerep inactive and KB-3-1 cytotox inactive.
CCOc1ccccc1N1CCN(C(=O)CC(C)C)CC1 was read as MCF10A rerep inactive, KB-V1 cytotox 23µM, IL1B secr inh inactive, SW480 rerep inactive and KB-3-1 cytotox inactive.
For CCOC(=O)CCC(NC(=O)c1ccc(Nc2nc3ccccc3nc2C(=O)OCC)cc1)C(=O)OCC (stereo not given) the results were MCF10A rerep inactive, KB-V1 cytotox 9.2µM, IL1B secr inh inactive, SW480 rerep inactive and KB-3-1 cytotox inactive.
`CCOC(=O)c1c(N)sc(C(O)(C(F)(F)F)C(F)(F)F)c1-c1ccc(Cl)cc1` gave MCF10A rerep 14.6µM, KB-V1 cytotox inactive, IL1B secr inh inactive, SW480 rerep inconclusive and KB-3-1 cytotox inactive.
`CC(C)c1ccc(CNc2nc(NCC3CC3)nc3ccsc23)cc1` gave KB-V1 cytotox inconclusive, IL1B secr inh inactive and KB-3-1 cytotox inconclusive.
